The values that follow come from PubChem BioAssay (NCATS).

Experiment [1] in a line: Cytotoxicity counterscreen for inhibitors of SARS-CoV-2 cell entry (AID 1645845). Further: nearly all actives have a fitted effect of over 50% in size. The procedure, abridged:
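Counterscreen run in the same HEK293-ACE2 line as the pseudotyped-particle entry assay, without particles. Viability after 48 h at 37 C was read as ATP luminescence, scaled between cell-containing and cell-free wells.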
(In general: Counterscreens check selectivity or assay interference.)

Experiment [2] in a line: Primary qHTS to identify inhibitors of SARS-CoV-2 cell entry (AID 1645846). Further: nearly all actives have a fitted effect of over 45% in size. Further: potency means the concentration at half of the fitted maximal effect. Conditions: activity change, negative = inhibition: at 57.1 µM (top of the series) unless noted. The procedure, abridged:
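Inhibition of spike-mediated entry was scored in human ACE2-transfected Expi293F cells. Particles were MLV-pseudotyped with Wuhan-Hu-1 S carrying a 19-aa C-terminal deletion; signal was luciferase after two days, scaled between spike PP and fusion-protein-free PP.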
A general note: qHTS replaces the single test concentration by a dilution series.

“And” between values parts separate entries of the source, which are not always exact repeats. Identical values can stand only once. Records with an inconclusive call do not appear. The source made the active and inactive calls. The call rests on the fitted dose curve.

As for `N[C@@H](C(=O)N[C@@H]1C(=O)N2C(C(=O)O)=C(Cl)CS[C@H]12)c1ccccc1`, the outcome in experiment [1] and in experiment [2] was “inactive [at 11.3 µM]” in each case.

In the case of `O[C@@H]1CO[C@H]2[C@@H]1OC[C@@H]2O`, the Potency result in experiment [1] and in experiment [2] was “inactive” each time.

In the case of `O=C1NC(c2ccccc2)(c2ccccc2)C(=O)N1COP(=O)(O)O`, the Potency entry in experiment [1] is “inactive”. The activity change, negative = inhibition in experiment [2] is -4.89%.

Regarding `O=C(c1ccccc1)c1ccc2n1CCC2C(=O)O` (configuration not stated), the Potency entry in experiment [1] and in experiment [2] was “inactive” each time.

Turning to `CN(C)c1ccc(O)c2c1C[C@H]1C[C@H]3[C@H](N(C)C)C(=O)C(C(N)=O)=C(O)[C@@]3(O)C(=O)C1=C2O`, the Potency entry in experiment [1] was “inactive”. Moreover, in experiment [2], the activity change, negative = inhibition is -8.61%.

In the case of `COc1cc2c(cc1OC)[C@@H]1CC(=O)[C@@H](CC(C)C)CN1CC2`, the Potency entry in experiment [1] and in experiment [2] was “inactive” throughout.

Take `C=C(CC)C(=O)c1ccc(OCC(=O)O)c(Cl)c1Cl`: the Potency entry in experiment [1] is “inactive”. Also, the Potency in experiment [2] was 17.8 µM (active).

Take `O=C1OCCN1/N=C/c1ccc([N+](=O)[O-])o1`: the Potency result in experiment [1] and in experiment [2] was “inactive” each time.

As for `CCCCc1nc(Cl)c(CO)n1Cc1ccc(-c2ccccc2-c2nn[nH]n2)cc1`, the Potency entry in experiment [1] and in experiment [2] was “inactive” throughout.

As to `CC[C@]1(O)C[C@@H]2CN(CCc3c([nH]c4ccccc34)[C@@](C(=O)OC)(c3cc4c(cc3OC)N(C)[C@H]3[C@@](O)(C(=O)OC)[C@H](OC(C)=O)[C@]5(CC)C=CCN6CC[C@]43[C@@H]65)C2)C1`, the Potency entry in experiment [1] is “inactive”. In experiment [2], the activity change, negative = inhibition is -82.9%.

Regarding `Cc1nc2n(c(=O)c1CCN1CCC(c3noc4cc(F)ccc34)CC1)CCCC2`, the Potency result in experiment [1] and in experiment [2] was “inactive” throughout.

`CO[C@@H](C(=O)N1Cc2[nH]nc(NC(=O)c3ccc(N4CCN(C)CC4)cc3)c2C1)c1ccccc1`: the Potency entry in experiment [1] is “inactive”. In addition, in experiment [2], the activity change, negative = inhibition is -64.7%.

In the case of `Cc1cnc(C(=O)NCCc2ccc(S(=O)(=O)NC(=O)NC3CCCCC3)cc2)cn1`, the Potency entry in experiment [1] is “inactive”. Besides, the activity change, negative = inhibition in experiment [2] turned out to be 3.67%.

Turning to `Oc1ccc(C2CNCCc3c2cc(O)c(O)c3Cl)cc1` (configuration not stated), the Potency result in experiment [1] and in experiment [2] was “inactive” each time.

Take `Cc1ccc(-c2cc(C(F)(F)F)nn2-c2ccc(S(N)(=O)=O)cc2)cc1`: the Potency entry in experiment [1] was “inactive”. The activity change, negative = inhibition in experiment [2] was -19.2%.

For the compound `Nc1nnc(-c2cccc(Cl)c2Cl)c(N)n1`, the Potency entry in experiment [1] and in experiment [2] was “inactive” in each case.

As for `CC(c1cc2ccccc2s1)N(O)C(N)=O` (configuration not stated), in experiment [1], the Potency entry was “inactive”. The activity change, negative = inhibition in experiment [2] is 4.54% and -93%.

Regarding `CC(C)(C#N)c1cc(Cn2cncn2)cc(C(C)(C)C#N)c1`, the Potency result in experiment [1] and in experiment [2] was “inactive” throughout.

In the case of `N[C@@H](Cc1cc(I)c(Oc2cc(I)c(O)c(I)c2)c(I)c1)C(=O)O`, the Potency entry in experiment [1] was “inactive”. Moreover, in experiment [2], the activity change, negative = inhibition was -14.2%.

On to `CCCNC(=O)NS(=O)(=O)c1ccc(Cl)cc1`, for which the Potency entry in experiment [1] and in experiment [2] was “inactive” throughout.

Take `CC[C@@H](CO)NCCN[C@@H](CC)CO`: the Potency entry in experiment [1] is “inactive”. In addition, in experiment [2], the activity change, negative = inhibition is -13.9%.

For `CCCNCC(O)COc1ccccc1C(=O)CCc1ccccc1` (configuration not stated), the Potency result in experiment [1] is “inactive”. Besides, the Potency in experiment [2] is 20 µM (active) and 35.5 µM (active).

Take `Fc1ccc([C@@H]2CCNC[C@H]2COc2ccc3c(c2)OCO3)cc1`: the Potency entry in experiment [1] was “inactive”. Besides, the activity change, negative = inhibition in experiment [2] was -4.22%.

Consider `NC(=O)N1c2ccccc2CC(=O)c2ccccc21`, for which the Potency entry in experiment [1] and in experiment [2] was “inactive” throughout.

Regarding `CC(C)c1c(C(=O)Nc2ccccc2)c(-c2ccccc2)c(-c2ccc(F)cc2)n1CC[C@@H](O)C[C@@H](O)CC(=O)O`, the Potency entry in experiment [1] was “inactive”. The activity change, negative = inhibition in experiment [2] was -13%.

On to `COC(=O)Nc1nc2ccc(C(=O)c3ccccc3)cc2[nH]1`, for which the Potency entry in experiment [1] is “inactive”. In addition, the activity change, negative = inhibition in experiment [2] was -67.2% and -34.4%.

As to `CC(N)C12CC3CC(CC(C3)C1)C2` (configuration not stated), the Potency result in experiment [1] was “inactive”. In addition, the activity change, negative = inhibition in experiment [2] is -7.42%.

In the case of `CC(C)(C)NC(=O)[C@H]1CC[C@H]2[C@@H]3CC[C@H]4NC(=O)C=C[C@]4(C)[C@H]3CC[C@]12C`, the Potency result in experiment [1] and in experiment [2] was “inactive” each time.

For `O=C1N=C(O)CN1/N=C/c1ccc(-c2ccc([N+](=O)[O-])cc2)o1`, the Potency result in experiment [1] and in experiment [2] was “inactive” throughout.

For the compound `COc1cccc2c1C(=O)c1c(O)c3c(c(O)c1C2=O)C[C@@](O)(C(=O)CO)C[C@@H]3O[C@H]1C[C@H](N)[C@H](O)[C@H](C)O1`, the Potency entry in experiment [1] is “inactive”. The activity change, negative = inhibition in experiment [2] is -93.7%.

For `CCOC(=O)[C@H](CCc1ccccc1)N[C@@H](C)C(=O)N1Cc2ccccc2C[C@H]1C(=O)O`, in experiment [1], the Potency entry was “inactive”. For the same compound, the activity change, negative = inhibition in experiment [2] was determined as 3.61%.

As for `C[C@@H](O)[C@H]1C(=O)N2C(C(=O)O)=C(S[C@@H]3CN[C@H](CNS(N)(=O)=O)C3)[C@H](C)[C@H]12`, the Potency result in experiment [1] was “inactive”. In addition, the activity change, negative = inhibition in experiment [2] was -25.7%.

On to `CCCC(=O)Nc1ccc(OCC(O)CNC(C)C)c(C(C)=O)c1` (configuration not stated), for which the Potency entry in experiment [1] is “inactive”. In addition, the activity change, negative = inhibition in experiment [2] worked out at 4.12%.

Turning to `C1N2CN3CN1CN(C2)C3`, the Potency result in experiment [1] and in experiment [2] was “inactive” throughout.

Take `NC(=O)C(c1ccccc1)(c1ccccc1)[C@@H]1CCN(CCc2ccc3c(c2)CCO3)C1`: the Potency result in experiment [1] is “inactive”. Further, the activity change, negative = inhibition in experiment [2] was -1.98%.

Turning to `CC[C@]1(O)C[C@H]2CN(CCc3c([nH]c4ccccc34)[C@@](C(=O)OC)(c3cc4c(cc3OC)N(C=O)[C@H]3[C@@](O)(C(=O)OC)[C@H](OC(C)=O)[C@]5(CC)C=CCN6CC[C@]43[C@@H]65)C2)C1`, the Potency result in experiment [1] is “inactive”. Also, in experiment [2], the activity change, negative = inhibition was -77.7% and -70.4%.
